Screening data as filed in PubChem.
D3 ag: agonists of human D3 dopamine receptor | max activation, % | hit rate 0.58% among 410,000 | AID 652048 | D3R DiscoveRx beta-arrestin cells, luminescence, 90 min; in the data active = max activation above about 30%; also: 0% is about no effect
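Cells at 1500/well, incubated overnight, then treated with pinned compounds (dopamine as control) for 90 min at 37 degrees C. DiscoveRx reagent added for 30 - 60 minutes at room temperature; luminescence read.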
DRD3 antagonist: D3 dopamine receptor (human) antagonism. P35462. D3R cells, DiscoveRx beta-arrestin luminescence, antagonist mode; stronger effect = lower value. max response, negative = inhibition, %. hit rate 2.5% among 360,000; in the data active = max response below about -50%; also: % is scaled to controls: 0 for no effect and ±100 for the full control effect
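Cells expressing the human receptor were seeded at 1500 cells/well, incubated overnight at 37 degrees C in 5% CO2, then exposed to library compounds with dopamine controls for 90 minutes at 37 degrees C before luminescent detection.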
Giardia kill: kills Giardia lamblia; Giardia lamblia trophozoite viability; activity change, % at 7.66 µM, hits read low; hit rate 0.15% among 340,000; AID 540267; in the data active = activity change below about -80%;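 also: parasites exposed to compound for two days anaerobically before the ATP read; % is scaled to controls: 0 for no effect and ±100 for the full control effect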
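Media and compound were dispensed first, then trophozoites at 100 cells/well; plates sat 48 hrs at 37 deg C without oxygen before ATP luminescence reagent was added and read after 15-30 min at room temperature.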
B2AR arrestin: beta2AR (human) beta-arrestin recruitment activity. P07550. beta-arrestin recruitment to beta2AR, cell-based reporter. Potency, µM (doses to about 46.1 µM), inactives show top-dose activation, actives largely listed as activators. hit rate 0.02% among 330,000; active = well fitted activation curve with a large enough effect;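 also: potency is read from the fitted curve at half-maximal effect; 0% = DMSO controls and full agonism = EC100 isoproterenol or metaproterenol; nearly all actives have a fitted effect of over 65% in size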
Target sequence (P07550 whole entry, looked up): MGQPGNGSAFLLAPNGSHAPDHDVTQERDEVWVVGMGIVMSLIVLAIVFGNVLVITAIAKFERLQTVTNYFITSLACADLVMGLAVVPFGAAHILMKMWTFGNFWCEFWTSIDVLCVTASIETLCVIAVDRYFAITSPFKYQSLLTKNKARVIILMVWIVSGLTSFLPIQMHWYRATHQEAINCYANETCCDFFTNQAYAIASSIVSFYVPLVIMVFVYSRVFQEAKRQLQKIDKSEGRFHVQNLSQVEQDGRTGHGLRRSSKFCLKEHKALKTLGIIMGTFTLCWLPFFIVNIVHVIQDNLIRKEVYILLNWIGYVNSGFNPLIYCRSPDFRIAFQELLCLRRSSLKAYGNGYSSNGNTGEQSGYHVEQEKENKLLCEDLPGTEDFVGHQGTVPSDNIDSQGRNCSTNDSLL
An asterisk follows results filed as active; u = inconclusive; x = no result shown. Compounds with a hit are over-represented: about 2.8% of the library has one in this group of screens.

SMILES | D3 ag | DRD3 antagonist | Giardia kill | B2AR arrestin
CCOc1ccc(C(=O)C(CCC(CN(C)C)C(=O)c2ccc(OCC)cc2)CN(C)C)cc1 (stereo not drawn) | -13 | -85* | -9 | 0%
O=C1C[C@@H](c2ccccc2Cl)N1S(=O)(=O)c1ccccc1[N+](=O)[O-] | x | x | -11 | x
COc1ccc(S(=O)(=O)/N=C2/C=CC(=O)C(C)=C2C)cc1 | 7 | -13 | 25 | 0%
C=C(CN(C)C)C(=O)c1ccc(OC2OC(COC(C)=O)C(OC(C)=O)C(OC(C)=O)C2OC(C)=O)cc1 (stereo not drawn) | -16 | -82* | -18 | x
Cc1cccc(N2CCN(Cc3nc(-c4ccc(F)cc4F)oc3C)CC2)n1 | -16 | -86* | -14 | 1%
COC(=O)c1ccccc1NC(=S)NC(NC(=O)c1ccccc1[N+](=O)[O-])C(Cl)(Cl)Cl (stereo not drawn) | -8 | -51* | -4 | 0%
Cn1c(/C=N/c2nc3ccccc3[nH]2)nc2ccccc21 | 5 | 8 | -6 | 0%
C[C@H](NC(=O)c1nc[nH]c1C(=O)NC(c1ccccc1)c1ccccc1)C(=O)OC(C)(C)C | 0 | -56* | 30 | 0%
O=C(CNc1ccc2ccccc2c1)N/N=C/c1ccc([N+](=O)[O-])o1 | 5 | 15 | -91* | 0%
Cc1ccc2nc(Cl)c3cc(C(=O)NC4CCC(C)CC4)sc3c2c1 (stereo not drawn) | -3 | x | x | x
COc1ccc(S(=O)(=O)N2CCN(C(=O)c3ccc([N+](=O)[O-])o3)CC2)cc1 | 2 | 0 | u | 0%
CCc1ccc(CNCc2cccs2)cc1 | -4 | 5 | -11 | 0%
Cc1ccc2c(c1)[C@@H]1[C@H](CO2)[C@H](c2ccccc2)[C@@]2(C)C(=O)N[C@H](C)C(=O)N12 | 31* | 8 | 10 | 0%
NC(=O)C1(N2CCCCC2)CCN(c2nc(-c3ccc(Br)cc3)cs2)CC1 | 8 | 17 | 4 | 0%
O=C(Nc1cc(C(F)(F)F)ccc1Cl)c1cnn(-c2ccccc2)c1-n1cccc1 | 55* | x | x | x
CCOc1ccc(-c2nnn(CC(=O)c3ccc4c(c3)OCCO4)n2)cc1 | 37* | 15 | 34 | 0%
CC(C(=O)Nc1cc(C(F)(F)F)ccc1Cl)n1nnc2sc3c(c2c1=O)CCCC3 (stereo not drawn) | -10 | x | x | x
Cc1ccccc1CN1C(=O)c2ccccc2S(=O)c2ccc(C(=O)NCc3ccc(Cl)cc3)cc21 (stereo not drawn) | -3 | x | x | x
O=C1c2cccnc2C(O)N1Cc1ccc(F)cc1 (stereo not drawn) | 4 | -66* | -2 | -2%
CCOc1ccc(S(=O)(=O)Nc2cc3c(C(=O)OC)c(COC)oc3c3ccccc23)cc1 | -2 | x | x | x
CC(C)c1ccc2c(c1)C(N1CCNCC1)Cc1ccc(F)cc1S2 (stereo not drawn) | -10 | -63* | -11 | x
CCN(CCN(C)C)C(=O)C1CCN(S(=O)(=O)c2c(C)noc2/C=C/c2ccccc2F)CC1 | -2 | -54* | 3 | 0%
Cc1ccc(S(=O)(=O)N2CCOCC2)cc1C(=O)NC1CCN(Cc2ccccc2)CC1 | -18 | 7 | -21 | x
COc1ccc(-c2c(C3C4C=CCC(C)C4C(=O)N3Cc3ccccc3)ccc3ccccc23)cc1 (stereo not drawn) | x | x | -10 | x
CC(C)NC(=O)C1(C)CSCC(=O)N1C1CCN(Cc2ccccc2)CC1 (stereo not drawn) | -21 | -64* | x | x
SMILES | D3 ag | DRD3 antagonist | Giardia kill | B2AR arrestin
CCc1ccc(S(=O)(=O)Nc2cc(SCC(=O)O)c(O)c3ccccc23)cc1 | -2 | -63* | -7 | 0%
CCN(Cc1ccccc1)S(=O)(=O)c1ccc(C(=O)Nc2nnc(-c3ccccc3OC)o2)cc1 | 9 | -86* | 0 | 0%
Cc1c(Cl)cccc1-c1ccc(CNc2ccc3[nH]c(=O)[nH]c3c2)o1 | 10 | x | x | x
COc1ccc(NC(=O)Cn2c(=O)n(Cc3ccccc3)c(=O)c3sc4ccccc4c32)cc1 | 0 | x | x | x
COc1ccc(Br)cc1/C=N/Nc1cccc(C(=O)O)c1 | -3 | 10 | 4 | 0%
COc1cc(Cl)ccc1OC1(C)CCN(Cc2ccc3ccccc3c2)C1 (stereo not drawn) | -8 | -116* | x | x
Cc1ccc(-c2nnc(Nc3ccc(Br)cc3)c3ccccc23)cc1S(=O)(=O)N1CCN(C)CC1 | -19 | x | x | x
CCC(CC)NC(=O)COC(=O)CCC(=O)c1ccc(Cl)cc1 | 41* | 13 | 12 | 0%
CCc1nnc(NC(=O)c2ccc(S(=O)(=O)N(CCOC)CCOC)cc2)o1 | -6 | u | -7 | 0%
COc1ccc(CCN2CCC(CN3C(=S)NC[C@@H]3CC(C)C)CC2)cc1OC | -40 | u | 11 | x
